The source of these data is PubChem BioAssay.

In general, viability refers to a read-out of living cells in per cent, often relative to untreated cells.

A short description of assay [1]: P. berghei load reduction in hepatocytes – cell-based, HepG2, luciferase luminescence, HepG2 viability, primary screen (AID 624349; in the data active = parasite load remaining mostly below about 12%, no sharp cut-off; inactive = mostly above about 10%;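 note: 100% = mean of DMSO negative control wells on the same plate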). To be noted: P. berghei liver stage in HepG2, luciferase luminescence, concentration not given here; parasite load remaining: stronger effect = lower value; viability: measured here: HepG2 viability without parasites.
Assay [2] can be described thus: EMT-state selective cytotoxicity in co-culture – imaging, PC-3E GFP, TEM4-18 mCherry, primary screen (AID 1345086).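 For all read-outs here: cells exposed to compound for 72 h before imaging.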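 For red/green cell ratio (normalised): normalised mesenchymal count divided by normalised epithelial count so high means epithelial killing.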 To be noted: PC-3E GFP / TEM4-18 mCherry co-culture, imaging cell counts, at 1 µM; for red/green cell ratio (normalised): actives lie on both sides, counts scaled to control wells, 1 = unselective.
The nature of assay [3]: viability loss with induced miR-34 in A549 – imaging, A549 dox-inducible miR-34, nuclei and caspase counts, primary screen (AID 1347080;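 active = compounds whose cell count with miR-34 switched on is under 0.7 times the count with it off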). The settings on record: A549 miR-34 inducible, Hoechst nuclei count, 48 h.
Assay [4] deals with Mitogen-activated protein kinase 7 (Homo sapiens) (UniProt Q13164). The assay can be described thus: Gal4-ERK5 driven luciferase induction – cell-based, HTS, primary screen (AID 1508626;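 active = luciferase signal above three times the same-plate solvent-only control wells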;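 note: luciferase driven by Gal4-ERK5 fusion binding five Gal4 sites before minimal TATA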). The settings on record: HeLa Gal4-ERK5 transactivation, 18 h, at 5 µM, stronger effect = higher value.
Chain of Mitogen-activated protein kinase 7 (Homo sapiens) (Q13164 whole entry, looked up, the tested form may be a part): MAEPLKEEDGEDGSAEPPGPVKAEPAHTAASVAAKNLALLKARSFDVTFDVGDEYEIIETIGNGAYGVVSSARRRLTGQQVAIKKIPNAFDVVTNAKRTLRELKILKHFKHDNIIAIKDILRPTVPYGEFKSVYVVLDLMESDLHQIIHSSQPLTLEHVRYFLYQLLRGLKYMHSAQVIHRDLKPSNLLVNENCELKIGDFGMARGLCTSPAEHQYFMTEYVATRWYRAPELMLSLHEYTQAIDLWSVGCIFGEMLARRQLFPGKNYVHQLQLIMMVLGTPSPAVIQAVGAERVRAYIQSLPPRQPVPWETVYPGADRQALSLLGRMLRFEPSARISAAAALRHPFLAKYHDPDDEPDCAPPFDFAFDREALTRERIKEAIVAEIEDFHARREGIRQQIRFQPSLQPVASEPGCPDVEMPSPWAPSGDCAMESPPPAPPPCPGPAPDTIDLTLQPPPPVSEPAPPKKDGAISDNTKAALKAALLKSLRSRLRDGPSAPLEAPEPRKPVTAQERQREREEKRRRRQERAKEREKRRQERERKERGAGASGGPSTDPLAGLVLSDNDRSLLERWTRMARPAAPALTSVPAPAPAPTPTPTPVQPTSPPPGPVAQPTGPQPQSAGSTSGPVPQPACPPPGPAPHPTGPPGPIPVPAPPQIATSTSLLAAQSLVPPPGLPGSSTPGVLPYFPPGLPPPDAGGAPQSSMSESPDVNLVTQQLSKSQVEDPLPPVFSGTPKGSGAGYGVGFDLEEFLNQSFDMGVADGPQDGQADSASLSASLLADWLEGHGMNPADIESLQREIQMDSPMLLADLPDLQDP
Where [5] appears, read: measured here: epithelial PC-3E GFP cell survival.
Where [6] appears, read: measured here: mesenchymal TEM4-18 mCherry cell survival.
Where [7] appears, read: stronger effect = lower value, cell number ratio, induced over uninduced.
[8] abbreviates: measured here: relative caspase fold change +Dox/-Dox.
[9] abbreviates: measured here: total cells with miR-34 induction, stronger effect = lower value.
Where [10] appears, read: measured here: total cells without miR-34 induction.

The structures appear in SMILES notation. Several values for one entry are separate records, joined by “and”; a condition that tells them apart may be missing. Equal values may be shown once. Activity calls are given as the source filed them.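 Rule for the calls, unless noted: active = compounds killing one labelled cell type while sparing the other, by normalised counts and ratio limits, not self-fluorescent; inactive = the rest.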 Bridge positions count the residues as written; N and C are the ends. Square brackets hold non-standard residues; d marks the D form. Peptide text beside a SMILES is read from it. * marks the point of attachment. Heptanoyl(6-Me) = CC(C)CCCCC(=O)*; Orn = NCCC[CH](N)C(=O)O; Dab = NCC[CH](N)C(=O)O

Consider `CCCCCCCCCCCCCCCC(=O)O[C@@H]1[C@@H](O)[C@@H](O)C([C@H](NC(=O)[C@@H]2C[C@@H](CCC)CN2C)[C@H](C)Cl)O[C@@H]1SC` (stereo not given in full), for which the parasite load remaining in assay [1] is 57.3% (inactive). In assay [1], the viability came out at 113%. In addition, in assay [2], the red/green cell ratio (normalised) is 0.93 (inactive). Besides, the normalised cell number is 1.03 in assay [2] (setting [5]) and 0.95 in assay [2] (setting [6]). Moreover, the fold change in assay [3] (setting [7]) is 0.819 (inactive); in assay [3] (setting [8]), 4.42. The cell count in assay [3] (setting [9]) amounted to 10800; in assay [3] (setting [10]), 13200.
On to `CC(C)CC1NC(=O)C(CCCN)NC(=O)C(C(C)C)NC(=O)C2CCCN2C(=O)C(Cc2ccccc2)NC(=O)C(CC(C)C)NC(=O)C(CCCN)NC(=O)C(C(C)C)NC(=O)C2CCCN2C(=O)C(Cc2ccccc2)NC1=O` (stereo not given) (cyclo(FPV[Orn]LFPV[Orn]L); configuration not given here), for which, in assay [1], the parasite load remaining is -0.175% (inactive). In addition, in assay [1], the viability was found to be 12.4%. Further, the red/green cell ratio (normalised) in assay [2] was 0.94 (inactive). Also, the normalised cell number in assay [2] (setting [5]) is 0.39; in assay [2] (setting [6]), 0.37. Further, the fold change was 0.889 (inactive) in assay [3] (setting [7]) and 1.03 in assay [3] (setting [8]). The cell count in assay [3] (setting [9]) worked out at 2080; in assay [3] (setting [10]) it was 2340.
`CCC(C)C1NC(=O)C(CCN)NC(=O)C(NC(=O)C(CCN)NC(=O)C(NC(=O)C(CCN)NC(=O)CCCCC(C)C)C(C)O)CCNC(=O)C(C(C)O)NC(=O)C(CCN)NC(=O)C(CCN)NC(=O)C(C(C)CC)NC1=O` (stereo not given) ({Heptanoyl(6-Me)}-[Dab]T[Dab][Dab][Dab]II[Dab][Dab]T; lactam 4-C; configuration not given here): the parasite load remaining in assay [1] is 49.5% (inactive). For the same compound, the viability in assay [1] came to 98.1%. Further, the red/green cell ratio (normalised) in assay [2] is 0.79 (inactive). Moreover, the normalised cell number in assay [2] (setting [5]) came out at 1.14; in assay [2] (setting [6]), 0.9. The fold change in assay [3] (setting [7]) was 0.901 (inactive); in assay [3] (setting [8]), 3.33. Moreover, the cell count in assay [3] (setting [9]) was found to be 12400; in assay [3] (setting [10]), 13800.
Consider `CC1C/C=C/C=C/C=C/C=C/C(O[C@@H]2O[C@H](C)[C@@H](O)[C@H](N)[C@@H]2O)CC2OC(O)(CC(O)CC3OC3/C=C/C(=O)O1)CC(O)C2C(=O)O` (stereo not given in full), for which the parasite load remaining in assay [1] was 78.2% (inactive). The viability in assay [1] was found to be 102%. Moreover, the red/green cell ratio (normalised) in assay [2] was 1.02 (inactive). For the same compound, the normalised cell number in assay [2] (setting [5]) was found to be 1.04; in assay [2] (setting [6]) it was 1.06. The figures for the fold change in assay [3] (setting [7]) and in assay [3] (setting [8]) were 0.858 (inactive) and 2.95, respectively. Also, the cell count came out at 11800 in assay [3] (setting [9]) and 13800 in assay [3] (setting [10]).
Regarding `C[N+](C)(C)CCOP(=O)([O-])OP(=O)(O)OC[C@H]1OC(n2ccc(N)nc2=O)[C@H](O)[C@@H]1O` (stereo not given in full), the parasite load remaining in assay [1] was 169% (inactive) and 55.3% (inactive). Further, in assay [1], the viability is 92.4% and 97.3%. In assay [2], the red/green cell ratio (normalised) is 1.29 (inactive). The normalised cell number in assay [2] (setting [5]) stood at 0.95; in assay [2] (setting [6]), 1.22. The fold change was 0.9 (inactive) in assay [3] (setting [7]) and 4.71 in assay [3] (setting [8]). Also, the figures for the cell count in assay [3] (setting [9]) and in assay [3] (setting [10]) were 12600 and 14000, respectively.
For `CC(CCC(=O)O)[C@H]1CCC2C3C[C@H](O)[C@@H]4C[C@H](O)CC[C@]4(C)C3CC[C@@]21C` (stereo not given in full), in assay [2], the red/green cell ratio (normalised) is 0.83 (inactive). For the same compound, the normalised cell number came to 1.24 in assay [2] (setting [5]) and 1.03 in assay [2] (setting [6]). Besides, the luciferase signal in assay [4] is 60 AU (inactive).
Taken in the same sequence, the figures for `COc1ccc2oc3ccccc3c(=O)c2c1` were 0.95 (inactive), 1.2, 1.14 and 88 AU (inactive).
Taken in the same sequence, the figures for `C[C@@H]1O[C@@H](O[C@H]2[C@H](Oc3cc(O)c4c(=O)cc(-c5ccc(O)cc5)oc4c3)O[C@H](CO)[C@@H](O)[C@@H]2O)[C@H](O)[C@H](O)[C@H]1O` were 1.02 (inactive), 0.87, 0.89 and 56 AU (inactive).
For `C=CCS(=O)C[C@H](N)C(=O)O` (stereo not given in full), in that order: 0.94 (inactive), 1.04, 0.98 and 128 AU (inactive).
For the compound `CC(=O)O[C@H]1C[C@@H](OC(C)=O)C(C)(C)C2C[C@@H](O)[C@]3(C)C(CC[C@@]4(C)[C@H](c5ccoc5)OC(=O)[C@H]5O[C@]543)[C@]21C` (stereo not given in full), the red/green cell ratio (normalised) in assay [2] was 0.99 (inactive). Besides, the normalised cell number in assay [2] (setting [5]) stood at 0.87; in assay [2] (setting [6]), 0.86. Also, the luciferase signal in assay [4] was 28 AU (inactive).
